Potentiation data for 20 molecules are collected here from PubChem BioAssay AID540277 (National Center for Advancing Translational Sciences (NCATS), 2011).

SMILES strings stand for the structures. The campaign covered roughly 320,000 compounds. About 55 (0.02%) were called active. Another 3% or so got no clear call; they are omitted. This excerpt belongs to a sample that is enriched for actives. Unmarked numbers belong to inactive results. Cut-off read from the data, not from the text of the source: active = potentiation above about 80%; inconclusive = between about 30% and that limit; inactive = weaker than that.

This assay deals with Transient receptor potential cation channel subfamily V member 1 (Homo sapiens) (UniProt Q8NER1). The assay is described as follows: HTS Assay for Compounds that Act as Potentiators of the Vanilloid Receptor 1. Note: 0% is about no effect. The settings on record: TRPV1-expressing cells, Fluo-8 calcium influx, capsaicin EC20 potentiation; at 8.33 µM; active compounds read high. The text has this: The transient receptor potential ion channel, family V, number 1, (TRPV1) is one of the most important molecular transducers of painful stimuli and a potential target for analgesic drug development. Although recent clinical trials with orthosteric antagonists have not produced a successful drug because of a hyperthermia side effect and their tendency to block thermal noxious pain, this ion channel is undeniably well placed in the pain pathway, and the idea of blocking pain signals before they enter the CNS is an excellent concept and of proven efficacy when TRPV1 agonists are used. We propose a new approach involving allosteric modulation to impose an activity-dependent constraint within the context of inflammation and tissue damage that would alter the responsiveness of the channel in a way that an orthosteric vanilloid antagonist cannot achieve. We believe that the allosteric modulator approach has not been explored for this target. The main goal of this proposal is to identify additional, new, potent allosteric modulators of TRPV1 that can be used to investigate TRPV1 function. Our recent report provides evidence of proof of concept, but the compounds are just at the edge of utility in terms of potency. […] The question of whether they can be used as analgesic agents is complex, but if suitable compounds are identified then testing for analgesic properties will be conducted. NIH Chemical Genomics Center [NCGC] NIH Molecular Libraries Probe Centers Network [MLPCN] MLPCN Grant: MH089480-1A1 Assay Submitter (PI): Michael Iadarola, National Institute of Dental and Cranofacial Research
Chain of Transient receptor potential cation channel subfamily V member 1 (Homo sapiens) (Q8NER1 whole entry, looked up): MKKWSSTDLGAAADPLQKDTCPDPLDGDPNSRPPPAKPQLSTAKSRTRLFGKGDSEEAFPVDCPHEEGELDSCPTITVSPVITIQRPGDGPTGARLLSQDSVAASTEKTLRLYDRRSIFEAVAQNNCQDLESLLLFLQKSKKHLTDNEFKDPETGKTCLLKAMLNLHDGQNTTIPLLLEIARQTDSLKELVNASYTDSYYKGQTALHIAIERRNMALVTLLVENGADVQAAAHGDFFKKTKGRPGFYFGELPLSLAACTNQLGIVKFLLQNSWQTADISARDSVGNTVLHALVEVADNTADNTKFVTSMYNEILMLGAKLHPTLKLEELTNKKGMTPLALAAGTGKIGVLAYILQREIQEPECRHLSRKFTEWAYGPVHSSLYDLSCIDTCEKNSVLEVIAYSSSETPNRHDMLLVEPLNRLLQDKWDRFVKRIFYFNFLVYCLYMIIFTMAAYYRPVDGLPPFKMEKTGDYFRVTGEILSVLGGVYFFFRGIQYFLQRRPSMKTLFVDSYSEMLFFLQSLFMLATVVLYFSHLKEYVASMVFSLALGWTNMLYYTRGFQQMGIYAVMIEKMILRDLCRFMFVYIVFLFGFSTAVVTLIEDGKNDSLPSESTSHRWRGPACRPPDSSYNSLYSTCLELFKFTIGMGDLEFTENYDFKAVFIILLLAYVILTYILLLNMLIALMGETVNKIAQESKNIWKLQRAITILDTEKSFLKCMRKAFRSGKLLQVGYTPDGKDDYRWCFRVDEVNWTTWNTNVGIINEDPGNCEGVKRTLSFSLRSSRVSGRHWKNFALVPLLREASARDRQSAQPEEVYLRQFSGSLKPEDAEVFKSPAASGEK
Upon TRPV1 activation in TRPV1 cells, the channel opens and extracellular cations flow through the channel into the cytosol. A calcium binding dye (Fluo-8) becomes fluorescent when bound to calcium. This dye is pre-loaded into cells and is used as a marker for calcium influx. The amount of accumulated calcium is precisely quantified using the FDSS kinetic reader and the calcium dye. For the HTS assay, freshly prepared cells are plated at a density of 2000/well in 3 ul medium in 1536-well plates and cultured overnight at 35.5C. Cells will be loaded with 1 ul of the homogeneous calcium dye (ABD Bioquest) at room temperature for 40 to 90 minutes. Plates will be loaded into the FDSS kinetic reader and a 1 sec / cycle for 10 second baseline signal will be measured. Compound library will then be added with a pintool at 23 nl and measured kinetically for 3 minutes. This portion of the read is considered the agonist portion of the screen. Following the 3 minutes of incubation, an on board pipettor will deliver 1 ul of capsaicin for a final concentration equal to the EC20. Signal will be measured kinetically for an additional 2 minutes. This portion of the read is considered the allosteric enhancer portion of the screen. The FDSS reader has a standard filter set capable of measuring calcium bound Fluo-8 (ex=480 and em=520 nm).
On to `CC(C)c1ccc(S(=O)(=O)N2CCN(C(C)C(=O)NC3CCCC3)CC2)cc1` (stereo not given), for which the potentiation was -15.2%.

In the case of `CCOC(=O)C1=C(COC(=O)[C@H](C)NS(=O)(=O)c2ccccc2F)NC(=O)NC1C` (stereo not given in full), the potentiation was -3.56%.

As for `COc1ccc(C(=O)OCC(=O)c2cc(C)n(CC3CCCO3)c2C)cc1[N+](=O)[O-]` (stereo not given), the potentiation is 9.08%.

For `O=C(O)CSc1ccc(S(=O)(=O)N2CCCC2)cn1`, the potentiation was 5.08%.

On to `CC1CCCN(C(=O)CN2C(=O)c3ccccc3S2(=O)=O)C1` (stereo not given), for which the potentiation was 7.53%.

`Oc1ccc(Cl)cc1C1C=C(c2ccc3c(c2)OCO3)NC(c2ccc(F)c(Br)c2)N1` (stereo not given): the potentiation is 3.03%.

In the case of `CC(=O)c1sc(NC(=O)CCN2C(=O)C3CC=CCC3C2=O)nc1-c1ccccc1` (stereo not given), the potentiation is -6.85%.

Regarding `COc1ccc(-c2cc(C(=O)NCCCN3CCCC3=O)c3ccccc3n2)cc1OC`, the potentiation is -7.67%.

Regarding `CC(=O)N1CCN(S(=O)(=O)c2cccc(C(=O)NC3CCC(C)CC3)c2)CC1` (stereo not given), the potentiation was 0.313%.

For `COc1ccc(NC(=O)CN(C)C(=O)c2cc(C3CC3)nn2-c2ccccc2)cc1`, the potentiation is 14.7%.

As to `COc1cc(OC)c(C(=S)N2CCCC2)cc1OC`, the potentiation is -20.3%.

In the case of `O=C(Nc1ccc2c(c1)OCCO2)C1CCCC1`, the potentiation is -1.56%.

`CCOc1ncccc1C(=O)OCC(=O)c1c[nH]c2ccccc12`: the potentiation is 3.1%.

Consider `CN(C)S(=O)(=O)c1ccc(C(=O)NCC2(N3CCOCC3)CCCCC2)cc1`, for which the potentiation was -44.6%.

For `COc1ccccc1C(=O)NCC(=O)OCC(=O)Nc1nnc(-c2ccccc2)o1`, the potentiation was 8.76%.

Regarding `COc1cc(C#Cc2ccc3cc(CCCO)oc(=O)c3c2)cc(OC)c1`, the potentiation is 2.73%.

With `Cc1cc(C)cc(OCC(=O)OCC(=O)NC2CCCC2)c1`, the potentiation was 19.9%.

`CC(C(=O)Nc1ccc(S(=O)(=O)N2CCCC2)cc1)N(C)Cc1ccc(F)cc1` (stereo not given): the potentiation is -18.2%.

Regarding `COc1ccc(S(=O)(=O)N2CCOCC2)cc1NC(=O)Cc1coc2cc(C)ccc12`, the potentiation is 4.1%.

In the case of `Cn1c(SCC(=O)Nc2ccc(N3CCOCC3)cc2)nnc1C(F)(F)F`, the potentiation is 1.26%.
